Test results from PubChem BioAssay (NCATS).
Results filed as inconclusive are left out. The source made the active and inactive calls. Calls come from the whole dose curve; as a rule, active = well fitted cell-killing curve with a large enough effect; inconclusive = small, poorly fitted or top-dose-only effect, or effect the other way; inactive = no such curve, though single readings can be large or run the other way.

Experiment: qHTS assay to identify small molecule inhibitors of chordoma cells - UCH-1 (AID 1259355); note: nearly all actives have a fitted effect of over 55% in size
Conditions: UCH-1 chordoma viability, CellTiter-Glo, 48 h, combination, with auranofin plus four topoisomerase inhibitors; series mostly up to 46.1 µM; activity, negative = inhibition: at the top concentration
Summary of the method: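 Screening used approved and investigational drugs in 15-point titration against 800 seeded cells per well. A fixed combination of auranofin with camptothecin, doxorubicin, rubitecan and topotecan followed compound addition, and growth was scored by CellTiter-Glo after 48hr.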
% is set by controls: 0 for no effect and ±100 for the full control effect; potency is the fitted concentration of half-maximal effect.

Row | Structure (SMILES) | activity, negative = inhibition | Potency
1 | O=C(OC1C[C@@H]2CC3C[C@H](C1)N2CC3=O)c1c[nH]c2ccccc12 (stereo partly drawn) | -9.29% (inactive) | 
2 | NCCCC[C@H](N)C(=O)O | -12.7% (inactive) | 
3 | COc1c(O[C@@H]2O[C@H](CO)[C@@H](O)[C@H](O)[C@H]2O)cc2c(c1OC)-c1ccc(SC)c(=O)cc1[C@@H](NC(C)=O)CC2 | -3.38% [at 20.6 µM] (inactive) | 
4 | CCC(=O)OC(OP(=O)(CCCCc1ccccc1)CC(=O)N1C[C@H](C2CCCCC2)C[C@H]1C(=O)O)C(C)C (stereo partly drawn) | -8.14% (inactive) | 
5 | C=C1CC[C@H](O)CC1=C/C=C1\CCC[C@]2(C)[C@@H]([C@H](C)/C=C/[C@H](C)C(C)C)CC[C@@H]12 | -6.79% (inactive) | 
6 | CC(C)N1CCN(c2ccc(OC[C@H]3CO[C@](Cn4cncn4)(c4ccc(Cl)cc4Cl)O3)cc2)CC1 | -20.7% [at 20.6 µM] (inactive) | 
7 | COc1ccc(C(=O)CCC(=O)O)c2ccccc12 | -4.88% (inactive) | 
8 | CC(C)c1nc(N(C)S(C)(=O)=O)nc(-c2ccc(F)cc2)c1/C=C/C(O)CC(O)CC(=O)O (stereo not drawn) | -18.8% (inactive) | 
9 | NC(=O)OC[C@@H]1[C@H](NC(=O)/C(=N\OCC(=O)O)c2csc(N)n2)C(=O)N1S(=O)(=O)O | -13.1% (inactive) | 
10 | Nc1nc(/C(=C/CC(=O)O)C(=O)N[C@@H]2C(=O)N3C(C(=O)O)=CCS[C@H]23)cs1 | -19.6% (inactive) | 
11 | NC(=O)[C@@H]1CCCN1C(=O)[C@H](Cc1cnc[nH]1)NC(=O)[C@@H]1CCC(=O)N1 | -7.46% (inactive) | 
12 | CCOC(=O)c1c[nH]c2cc(OCC(C)C)c(OCC(C)C)cc2c1=O | -5.72% (inactive) | 
13 | O=C(O)CCC(=O)c1ccc(-c2ccccc2)cc1 | -19.7% [at 20.6 µM] (inactive) | 
14 | CC(=O)NCCCS(=O)(=O)O | -17.9% (inactive) | 
15 | CN[C@@H]1[C@@H](O)[C@@H](O[C@@H]2[C@@H](O)[C@H](O[C@H]3O[C@H](CN)[C@@H](O)[C@H](O)[C@H]3O)[C@@H](N)C[C@H]2NC(=O)C(O)CN)OC[C@]1(C)O (stereo partly drawn) | -28.1% (inactive) | 
16 | CO/N=C(\C(=O)N[C@@H]1C(=O)N2C(C(=O)O)=C(CSc3nc(C)c(CC(=O)O)s3)CS[C@H]12)c1csc(N)n1 | 9.48% (inactive) | 
17 | CO[C@H]1C[C@@H]2CC[C@@H](C)[C@@](O)(O2)C(=O)C(=O)N2CCCC[C@H]2C(=O)O[C@H]([C@H](C)C[C@@H]2CC[C@@H](OC(=O)C(C)(CO)CO)[C@H](OC)C2)CC(=O)[C@H](C)/C=C(\C)[C@@H](O)[C@@H](OC)C(=O)[C@H](C)C[C@H](C)/C=C/C=C/C=C/1C | -0.0197% (inactive) | 
18 | CC(=O)OCC1=C(C(=O)O)N2C(=O)[C@@H](NC(=O)Cc3ccccc3)[C@H]2SC1 | -2.49% (inactive) | 
19 | O=C(OCc1ccccc1)c1cccnc1 | -23.5% (inactive) | 

Row | Structure (SMILES) | activity, negative = inhibition | Potency
20 | CN(Cc1ccccc1)Cc1ccccc1 | -7.09% (inactive) | 
21 | O=C(O)/C=C/c1ccccc1 | -14.8% (inactive) | 
22 | CCOC(=O)[C@@H](N)CS | -7.57% (inactive) | 
23 | O=C1[O][Bi][O]c2ccccc21 | -4.22% (inactive) | 
24 | COC(=O)CCC[N+](C)(C)C | -15.1% (inactive) | 
25 | CN[C@@H]1[C@H](O[C@H]2[C@H](O[C@H]3[C@H](O)[C@@H](O)[C@H](N=C(N)N)[C@@H](O)[C@@H]3N=C(N)N)O[C@@H](C)[C@]2(O)C=O)O[C@@H](CO)[C@H](O)[C@H]1O | -9.08% (inactive) | 
26 | Cc1cccc(C)c1NC(=O)C1CCCCN1C (stereo not drawn) | -15.4% (inactive) | 
27 | Nc1nc(NC2CC2)c2ncn([C@@H]3C=C[C@@H](CO)C3)c2n1 | -9.51% (inactive) | 
28 | O=C(OC[C@H]1O[C@@H](OC(=O)c2cc(O)c(O)c(OC(=O)c3cc(O)c(O)c(O)c3)c2)[C@H](OC(=O)c2cc(O)c(O)c(OC(=O)c3cc(O)c(O)c(O)c3)c2)[C@@H](OC(=O)c2cc(O)c(O)c(OC(=O)c3cc(O)c(O)c(O)c3)c2)[C@@H]1OC(=O)c1cc(O)c(O)c(OC(=O)c2cc(O)c(O)c(O)c2)c1)c1cc(O)c(O)c(OC(=O)c2cc(O)c(O)c(O)c2)c1 |  | 15.8 µM (active)
29 | Cc1c(O)c(=O)ccn1C | -11.9% (inactive) | 
30 | O=C(O)COc1ccc(CCNS(=O)(=O)c2ccccc2)s1 | -3.88% (inactive) | 
31 | CC1(C)C(\C=C/C=C\C=C/C=C2/N(CCCCS(=O)(=O)O)c3ccc4ccccc4c3C2(C)C)=[N+](CCCCS(=O)(=O)[O-])c2ccc3ccccc3c21 | -20% (inactive) | 
32 | CC(=O)Oc1cccc(C(=O)O)c1OC(C)=O | -12.9% (inactive) | 
33 | CCCCCCCCCCCCCCCCCCOCC(COP(=O)([O-])OCC[N+](C)(C)C)OC (stereo not drawn) | 9.41% (inactive) | 
34 | C/C(=C\C(=O)OCCCCCCCCC(=O)O)C[C@@H]1OC[C@H](C[C@@H]2O[C@H]2[C@@H](C)[C@H](C)O)[C@@H](O)[C@H]1O | 0.0299% (inactive) | 
35 | NC(=S)N=Nc1ccc(NN=C(N)N)cc1 | -18.9% (inactive) | 
36 | CSc1nc2cc(Oc3cccc(Cl)c3Cl)c(Cl)cc2[nH]1 | -6.12% (inactive) | 
37 | C=C1CC[C@H](O)CC1=C/C=C1\CCC[C@]2(C)[C@@H]([C@H](C)CC[C@@H](O)C(C)(C)O)CC[C@@H]12 | -10.5% (inactive) | 
38 | NCC(O)CC(=O)O (stereo not drawn) | -34.6% (inactive) | 
